Screens (PubChem)
TLR4-MyD88 BLA: inhibitors of human TLR4-MyD88 binding; inhibition, % at 8.4 µM; O00206+Q99836; hit rate 0.18% among 200,000; AID 861; HeLa CL3-4 TLR4/MyD88 BLA complementation, FRET ratio; in the data active = inhibition above about 25%;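 also: 0% = vehicle and 100% = reference inhibitor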
NOD2 RIPK2 PPI: blocks binding of human NOD2 to RIPK2; CHO BLA complementation NOD2-RIPK2, CCF4 ratio; O43353; inhibition, % at 4.98 µM; hit rate 0.38% among 360,000; in the data active = inhibition above about 21%;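 also: 0% = vehicle only and 100% = reference blocker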
Myeloid diff 2: myeloid differentiation induction; hit rate 1% among 360,000; ER-HoxA9 myeloid progenitors, lysozyme-GFP differentiation, flow cytometry; calls only at 10 µM; AID 624256;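 active = normalized GFP-positive differentiation at or above the plate's own cutoff, the solvent-only control mean plus 3 SD; inconclusive = no clear call, values can overlap the other calls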;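 also: cells exposed to compound for four days before flow analysis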
TLR9-MyD88 inh: TLR9-MyD88 interaction inhibition. Q9NR96+Q99836. CHO BLA complementation TLR9-MyD88, CCF4 FRET ratio. inhibition, % at 4.98 µM. hit rate 0.21% among 340,000. AID 504734;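 active = inhibition above the mean over all tested compounds plus 3 SD, cut at about 21% in these data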;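 also: 0% = DMSO only wells and 100% = clavulanate BLA inhibitor control wells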
TLR4 MyD88 cnf: confirmation of human TLR4-MyD88 binding inhibitors | shares compounds with TLR4-MyD88 BLA | HeLa CL3-4 BLA complementation, CCF4 FRET ratio | inhibition, % at 8.4 µM | hit rate 50% among 350;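 active = mean inhibition across three repeat runs above about 25% carried over from the earlier screen, limit read from the data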;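 also: plate controls were DMSO only for no effect and clavulanic acid blocking BLA at full dose for full effect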
BLA inh HeLa: counter-screen for TLR4-MyD88 inhibitors: beta-lactamase reporter inhibitors | shares compounds with TLR4-MyD88 BLA | HeLa BLA reporter, CCF4 FRET ratio | inhibition, % at 8.4 µM | hit rate 63% among 350 | AID 1237;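 active = mean inhibition over three repeats above about 26% taken from the earlier screen, limit read from the data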;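 also: HeLa cells stably expressing beta-lactamase reporter as counterscreen for TLR4-MyD88 inhibitors; 0% = DMSO and 100% = clavulanic acid full inhibition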
TLR9-MyD88 cf: confirmation of human TLR9-MyD88 binding inhibitors | CHO TLR9/MyD88 BLA complementation, CCF4 FRET ratio | AID 540250 | shares compounds with TLR9-MyD88 inh | inhibition, % at 4.98 µM | hit rate 51% among 680;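 active = mean inhibition across three repeats above about 21% taken from the earlier screen, limit read from the data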;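 also: blue over green emission ratio reports constitutive TLR9 MyD88 association via BLA complementation; 0% = DMSO vehicle wells and 100% = clavulanate BLA inhibitor wells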
BLA counter-1: counter-screen for TLR9-MyD88 inhibitors: non-selective beta-lactamase inhibitors; shares compounds with TLR9-MyD88 inh; CHO-BLA cells, CCF4 FRET ratio, BLA reporter; inhibition, % at 4.98 µM; hit rate 7% among 680; AID 540251;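 active = mean inhibition above a 50% cutoff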;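 also: counterscreen of TLR9-MyD88 hits on CMV-driven BLA in CHO-K1 cells; 0% = DMSO alone and 100% = clavulanate blocking BLA; higher means less blue over green ratio so more BLA blockade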
TLR9 CHO tox: counter-screen for TLR9-MyD88 inhibitors: cytotoxicity in CHO cells; inhibition, % at 4.98 µM; AID 588336; luminescence; shares compounds with TLR9-MyD88 inh; hit rate 39% among 680; in the data active = inhibition above about 11%
Myeloid diff: compounds promoting myeloid differentiation. calls only. ER-HoxA9 myeloid progenitors, GFP/Mac1 double-positive flow. AID 651706. shares compounds with Myeloid diff 2. hit rate 2% among 2,300;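 active = share of green or green-and-red cells above 9 and 9% in run 1 or 4 and 3% in run 2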
GFP autofluor: counter-screen for myeloid differentiation promoters: compound fluorescence; shares compounds with Myeloid diff 2; ER-HoxA9 myeloid progenitors, no estrogen, GFP autofluorescence flow cytometry; vehicle wells 0%, positive control 100%; fluorescence response, % (test concentration not listed); hit rate 7.4% among 2,300; AID 651707;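 active = over 5% cells positive for green fluorescent reporter, or over 2% positive for both it and APC stain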;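 also: range taken on the double positive population between DMSO and positive control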
NOD2-RIPK2 conf: NOD2-RIPK2 interaction inhibition confirmed; shares compounds with NOD2 RIPK2 PPI; CHO cells, NOD2-RIPK2 BLA complementation, CCF4 FRET; inhibition, % at 4.98 µM; hit rate 70% among 1,200; AID 624370;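 active = mean inhibition across replicates above a set limit taken from the earlier primary screen, cut at about 21% in these data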;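 also: 0% = DMSO-only wells and the high end = clavulanate BLA-blocked wells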
BLA counter-2: hits BLA reporter in NOD2-RIPK2 inhibitor counterscreen; inhibition, % at 4.98 µM; shares compounds with NOD2 RIPK2 PPI; CHO BLA reporter, CCF4 FRET ratio; hit rate 57% among 1,200; AID 624371;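 active = mean inhibition above the low-control mean inhibition plus three low-control SD, cut at about 11% in these data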;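 also: 0% = DMSO only wells and 100% = clavulanate high control wells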
Active calls of the source: *; i = inactive; ? = inconclusive; nt = no result shown; + = active, no number. Most compounds without a hit are left out; they make up all but 1.5% or so of the library.

SMILES	TLR4-MyD88 BLA	NOD2 RIPK2 PPI	Myeloid diff 2	TLR9-MyD88 inh	TLR4 MyD88 cnf	BLA inh HeLa	TLR9-MyD88 cf	BLA counter-1	TLR9 CHO tox	others
O=C(C1=NN(c2ccccc2)C2C(=O)N(c3ccccc3Cl)C(=O)C12)c1ccccc1 (stereo not given)	38*	42*	i	28*	21	27*	17	16	-3	NOD2-RIPK2 conf=47*;BLA counter-2=48*
Cc1ccc(C(=O)OCn2ncc(Cl)c(Cl)c2=O)cc1	55*	66*	nt	30*	62*	18	27*	26	98*	NOD2-RIPK2 conf=85*;BLA counter-2=8
S=C(NCC1CCCO1)Nc1cc(Cl)c(Cl)cc1Cl (stereo not given)	-10	3	i	-3	nt	nt	nt	nt	nt
CCOC(=O)C[C@@H]1OC[C@H](CO)N1S(=O)(=O)c1ccc(C)cc1	nt	-2	i	nt	nt	nt	nt	nt	nt
CCCCCn1nc(-c2ccccc2)c2nc3ccccc3nc21	44*	9	+	-4	52*	63*	nt	nt	nt	Myeloid diff=i;GFP autofluor=82*
CCN(CC)c1ccc(/C=c2\sc3nc4ccccc4n3c2=O)c(O)c1	30*	37*	+	34*	20	50*	21*	37	8	NOD2-RIPK2 conf=46*;BLA counter-2=56*
N#CC1=C(SCC(=O)c2cc3ccccc3oc2=O)NC(=O)C(C#N)C12CCCC2 (stereo not given)	3	-5	i	-4	nt	nt	nt	nt	nt	Myeloid diff=i;GFP autofluor=0
COc1ccc(Cn2cc3c(-c4ccc(F)cc4)nnc-3c3cc(OC)c(OC)cc32)cc1	28*	63*	+	50*	25*	41*	31*	35	-1	NOD2-RIPK2 conf=66*;BLA counter-2=72*
Fc1ccc2nc(C3CCCCN3Cc3nc(CC4CC4)no3)[nH]c2c1 (stereo not given)	-6	-14	i	-6	nt	nt	nt	nt	nt	Myeloid diff=i;GFP autofluor=0
CC[C@H](C)/C=C(C)/C=C/C1=CC2=CC(=O)[C@]3(C)OC(=O)[C@@H](C(C)=O)[C@@H]3C2=CO1	33*	19	i	32*	19	48*	27*	30	1
O=C(CSc1ccc(-c2cccnc2)nn1)Nc1ccc(Br)cc1	nt	6	i	0	nt	nt	nt	nt	nt	Myeloid diff=i;GFP autofluor=0
NNC(=O)c1[nH]c2ccc(Cl)cc2c1-c1ccccc1	nt	0	i	-1	nt	nt	nt	nt	nt	Myeloid diff=i;GFP autofluor=2
CSc1ccccc1-n1nnnc1SCC(=O)NCc1cccs1	7	9	i	-10	nt	nt	nt	nt	nt
CN1/C(=C/C(=O)c2nc(S(C)(=O)=O)ncc2Cl)C(C)(C)c2ccccc21	36*	70*	nt	44*	29*	18	46*	25	99*
CCNc1ccc2c(Cl)cc(=O)oc2c1	32*	30*	i	34*	21	36*	nt	nt	nt	NOD2-RIPK2 conf=44*;BLA counter-2=32*
O=C(OCCN1C(=O)c2cccc3c(N4CCOCC4)ccc(c23)C1=O)c1ccccc1Cl	41*	53*	i	40*	46*	65*	nt	nt	nt	NOD2-RIPK2 conf=54*;BLA counter-2=60*
CCn1c(Sc2ccc([N+](=O)[O-])cn2)nnc1-c1ccco1	8	-11	i	-3	nt	nt	nt	nt	nt	Myeloid diff=i;GFP autofluor=0
Nc1cccc2c1C(=O)N(CC(=O)NC13CC4CC(CC(C4)C1)C3)C2=O	31*	39*	i	19	18	37*	nt	nt	nt	NOD2-RIPK2 conf=44*;BLA counter-2=47*
CC(C)(C)c1ccc(C(=O)Nc2cccc3c(=O)[nH][nH]c(=O)c23)cc1	29*	50*	i	35*	28*	51*	18	22	3	NOD2-RIPK2 conf=42*;BLA counter-2=48*
NC(N)=NC(=O)c1nc(Cl)c(N2CCCCCC2)nc1N	nt	-8	i	7	nt	nt	nt	nt	nt
O=C(OCCN1C(=O)c2cccc3c(N4CCOCC4)ccc(c23)C1=O)c1ccc(Cl)cc1Cl	40*	7	?	38*	58*	86*	68*	69*	29*
Cc1cccc(C)c1-n1nnnc1C(c1cc2ccccc2o1)N1CCN(C/C=C/c2ccccc2)CC1 (stereo not given)	nt	-2	i	nt	nt	nt	nt	nt	nt
COc1cc2nc(/C=C/c3ccc(N(C)C)cc3)sc2cc1SC	64*	41*	+	32*	65*	96*	53*	59*	1	NOD2-RIPK2 conf=78*;BLA counter-2=82*
C=C[C@]1(C)C=C2C(=O)[C@@]3(O)OC(=O)[C@@]4(CCCC(C)(C)[C@H]34)[C@@]2(O)CC1	nt	9	?	nt	nt	nt	nt	nt	nt
CC[C@H](C)/C=C(C)/C=C/c1cc2c(cn1)C(=O)[C@@](C)(OC(C)=O)C(O)=C2Cl	nt	-17	i	nt	nt	nt	nt	nt	nt
SMILES	TLR4-MyD88 BLA	NOD2 RIPK2 PPI	Myeloid diff 2	TLR9-MyD88 inh	TLR4 MyD88 cnf	BLA inh HeLa	TLR9-MyD88 cf	BLA counter-1	TLR9 CHO tox	others
COc1cccc(C2=CC(c3cccs3)n3nnnc3N2)c1 (stereo not given)	-7	9	?	-3	nt	nt	nt	nt	nt
Cc1ccc(-n2c(SCC(=O)O)nc3sc4c(c3c2=O)CCCC4)cc1	-10	-2	i	7	nt	nt	nt	nt	nt
Oc1c(Cl)cc(Cl)cc1/C=C/c1ccc2cccc(O)c2n1	34*	37*	i	27*	19	43*	20	18	-8	NOD2-RIPK2 conf=47*;BLA counter-2=54*
CC(C)CNC(=O)COC(=O)c1c2c(nc3ccccc13)/C(=C/c1cccs1)CC2	45*	38*	?	32*	43*	71*	41*	49	9	NOD2-RIPK2 conf=65*;BLA counter-2=73*
Cc1ccc(S(=O)(=O)N[C@H](C(=O)Oc2ccc3c(C(F)(F)F)cc(=O)oc3c2)c2ccccc2)cc1	32*	58*	i	55*	43*	56*	33*	40	-1
CC1C/C(=C/c2cccn2C)C(=O)/C(=C/c2cccn2C)C1 (stereo not given)	55*	-4	i	37*	32*	61*	41*	40	1
Cc1ccc(OCc2nc3ccccc3n2C(C(=O)NC(C)(C)C)c2ccncc2)cc1 (stereo not given)	nt	7	i	nt	nt	nt	nt	nt	nt
COc1cccc(Cn2cnc(-c3ccccc3OC)c2C2CC2)c1	nt	-3	i	nt	nt	nt	nt	nt	nt
